Data as given in PubChem BioAssay (Tox21).
A number with no mark means an inactive call. Records with an inconclusive call do not appear. Where a call stands in place of a potency, no number is given. The source made the active and inactive calls. Unless noted, the call rests on the fitted dose curve; in most records, active means well fitted curve in the direction sought with a large enough effect in the repeat runs; inconclusive means weak or mixed curves; inactive means no such curve, though single readings can be large; an effect the other way counts as inactive or inconclusive.

Assays:
[1] = qHTS assay for small molecule agonists of the p53 signaling pathway (AID 651631; calls by dose curve; further: nearly all actives have a fitted effect of over 15% in size)
Procedure, shortened: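 HCT-116 p53RE-bla reporter line, 16 h compound treatment at 37 °C, then fluorescence after 2 h with B/G FRET substrate.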

[2] = qHTS assay for small molecules that induce genotoxicity in human embryonic kidney cells expressing luciferase-tagged ATAD5 (AID 651632); further: nearly all actives have a fitted effect of over 15% in size
Procedure, shortened: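 Luminescence read-out: after 16 hr compound exposure at 37C, ATAD5-luciferase HEK293T cells received Amplite, 30 min RT, then CCD imaging. A rise in signal marks genotoxic stress.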

[3] = qHTS assay for small molecule agonists of the p53 signaling pathway - cell viability (AID 651633; calls by dose curve;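 further: p53RE-bla HCT reporter cells with a stable beta-lactamase p53 reporter; series mostly up to about 83 µM; nearly all actives have a fitted effect of over 30% in size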)
Procedure, shortened: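 Viability counter-read: CellTiter-Glo luminescence (30 min, room temperature) in the same p53RE-bla plates. These plates had been exposed to compounds for 16 h at 37 C.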

[4] = qHTS assay for small molecules that induce genotoxicity in human embryonic kidney cells expressing luciferase-tagged ATAD5 - cell viability (AID 651634; calls by dose curve; further: nearly all actives have a fitted effect of over 25% in size)
Procedure, shortened: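 HEK293T ATAD5-luc cells, 2,000/well; compound 15.5 hr, 37C/5% CO2; CellTiter-Fluor 30 min, 37C; fluorescence read.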

[5] = qHTS assay for small molecule disruptors of the mitochondrial membrane potential - cell viability (AID 720634; calls by dose curve;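 further: human HepG2 liver cancer cells; series mostly up to about 83 µM; nearly all actives have a fitted effect of over 20% in size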)
Procedure, shortened: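 Luminescence from CellTiter-Glo (ATP content) gave viability in HepG2 cells, read in the same wells as the MMP dye assay after 1 hr compound exposure at 37 C.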

[6] = qHTS assay to test for compound auto fluorescence at 590 nm (red) in HepG2 cells (AID 720674)
Procedure, shortened: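 1 hr compound incubation on HepG2 cells, 37 C, 5% CO2; plate read ex 540 nm / em 590 nm; intensities reported as Rose Bengal sodium equivalents.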

[7] = qHTS assay to test for compound auto fluorescence at 535 nm (green) in HepG2 cells (AID 720675)
[8] = qHTS assay to test for compound auto fluorescence at 460 nm (blue) in HEK293 cells (AID 720678)
Procedure, shortened: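 Measured: blue fluorescence (Ex 405/Em 460 nm) of compound-treated HEK293 cells, incubated overnight at 37C with 5% CO2 and scaled to triamterene equivalents.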

[9] = qHTS assay to test for compound auto fluorescence at 590 nm (red) in HEK293 cells (AID 720679)
Procedure, shortened: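 Using HEK293 cells at 2,000 per well, the screen added 23 nL of each compound after cell attachment and incubated overnight (37C, 5% CO2). The plate reader then captured red-label fluorescence, Ex/Em 540/590nm.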

[10] = qHTS assay for small molecule disruptors of the mitochondrial membrane potential (AID 720635); further: potency means the concentration at half of the fitted maximal effect
Procedure, shortened: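 Mitochondrial membrane potential tracked with Mito-MPS dye, red aggregates (ex 540/em 590 nm) against green monomers (ex 490/em 535 nm). Compound treatment 1 hr at 37C, dye 30 min in HepG2.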

| SMILES | Potency [1] | outcome [2] | Potency [3] | Potency [4] | Potency [5] | outcome [6] | outcome [7] | outcome [8] | outcome [9] | Potency [10] | fluorescence, relative to Rose Bengal [6] | fluorescence, % of fluorescein control [7] |
| --- | --- | --- | --- | --- | --- | --- | --- | --- | --- | --- | --- | --- |
| N[C@@H]1C[C@H]1c1ccccc1 | inactive | inactive | inactive | inactive | inactive | inactive | inactive | inactive | – | – | – | – |
| O=C(Cl)c1ccccc1 | inactive | inactive | inactive | inactive | inactive | – | inactive | inactive | inactive | – | – | – |
| Cc1cccc2sc3nncn3c12 | inactive | inactive | inactive | inactive | inactive | inactive | inactive | inactive | inactive | – | – | – |
| [P]#[In] | inactive | inactive | inactive | inactive | inactive | inactive | inactive | inactive | inactive | – | – | – |
| ClCC1CO1 (stereo not given) | inactive | inactive | inactive | inactive | inactive | – | inactive | inactive | inactive | inactive | – | – |
| COc1cccc([C@@]2(O)CCCC[C@@H]2CN(C)C)c1 | inactive | inactive | inactive | inactive | inactive | – | inactive | inactive | inactive | – | – | – |
| COc1ccccc1OC | inactive | inactive | inactive | inactive | inactive | inactive | inactive | inactive | inactive | – | – | – |
| Clc1ccc(C(Cl)(Cl)Cl)cn1 | inactive | inactive | inactive | inactive | inactive | – | inactive | inactive | inactive | – | – | – |
| Cc1cc(OC(=O)N(C)C)nn1C(=O)N(C)C | inactive | inactive | inactive | inactive | – | inactive | inactive | inactive | inactive | inactive | – | – |
| NC1(c2ccccc2)CCCCC1 | inactive | inactive | inactive | inactive | inactive | inactive | inactive | inactive | inactive | – | – | – |
| O=C(O)C(F)(F)C(F)(F)C(F)(F)C(F)(F)C(F)(F)C(F)(F)F | inactive | inactive | inactive | inactive | inactive | inactive | inactive | inactive | inactive | – | – | – |
| O=CCCl | inactive | inactive | inactive | inactive | inactive | inactive | inactive | inactive | inactive | – | – | – |
| ClCCCCl | inactive | inactive | inactive | inactive | inactive | – | inactive | inactive | inactive | – | – | – |
| CC(C)(C1CCC(O)CC1)C1CCC(O)CC1 (stereo not given) | inactive | inactive | inactive | inactive | inactive | – | inactive | inactive | inactive | 7.7 µM (active) | – | – |
| CC(C)N(Cc1ccccc1)C(=O)C(C)(C)C | inactive | inactive | inactive | inactive | inactive | inactive | inactive | inactive | inactive | – | – | – |
| CC(=NC#N)N(C)Cc1ccc(Cl)nc1 | inactive | inactive | inactive | inactive | inactive | inactive | inactive | inactive | inactive | – | – | – |
| COc1cccc(C=O)c1 | inactive | inactive | inactive | inactive | inactive | inactive | inactive | inactive | inactive | – | – | – |
| N=C(N)[Se] | inactive | inactive | inactive | inactive | – | inactive | inactive | inactive | – | inactive | – | – |
| CC(=O)OCC1=C(C(=O)O)N2C(=O)[C@@H](N)[C@H]2SC1 | inactive | inactive | inactive | inactive | – | – | – | – | – | inactive | 0.341% [at 18.6 µM] | 0.0248% [at 18.6 µM] |
| CC(C)c1ccc(O)cc1 | inactive | inactive | inactive | inactive | inactive | inactive | inactive | inactive | inactive | – | – | – |
| CC(C)C(C)(N)C#N (stereo not given) | inactive | inactive | inactive | inactive | inactive | inactive | inactive | inactive | inactive | – | – | – |
| CN1COCN(Cc2cnc(Cl)s2)/C1=N\[N+](=O)[O-] | inactive | inactive | inactive | inactive | inactive | inactive | inactive | inactive | inactive | – | – | – |
| CCN(CC)CCOC(=O)C(O)(c1ccccc1)c1ccccc1 | inactive | inactive | inactive | inactive | inactive | – | inactive | inactive | inactive | inactive | – | – |
| Cl/C=C/CCl | inactive | inactive | inactive | inactive | inactive | – | inactive | inactive | inactive | inactive | – | – |
| CCCC(C)(COC(N)=O)COC(N)=O | inactive | inactive | inactive | inactive | inactive | – | inactive | inactive | inactive | inactive | – | – |
| CC(=O)CN(CC(C)=O)N=O | inactive | inactive | inactive | inactive | inactive | inactive | inactive | inactive | inactive | – | – | – |
| CCC(C(N)=O)N1CCCC1=O (stereo not given) | inactive | inactive | inactive | inactive | inactive | – | inactive | inactive | inactive | inactive | – | – |
